Values joined by “and” are separate entries in the source; they are usually repeats but may differ in a detail not shown here. Equal values may be shown once. Active and inactive are the calls of the source. Rule for the calls: active = hit-call score of the fitted dose curve at least 0.9, where 1 is the maximum; inactive = score below 0.9.
Assays:
[1] = read-out: Cytochrome P450 (CYP1A1), CYP1A1 (gene 1543); assay: LTEA_HepaRG_CYP1A1: Life Technologies and Expression Analysis (LTEA) Assay for Cytochrome P450 (CYP1A1) using HepaRG (AID 2283454); conditions: mRNA level, 48 h; actives raise or lower the signal
Summary of the method: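 Using HepaRG cultures with 0.5% DMSO as vehicle, eight-concentration exposures (max 100 uM) lasted 48 h. Transcript levels were measured by TaqMan qRT-PCR and normalized to ACTB, GAPDH and POLR2A.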

[2] = read-out: CFLAR gene, CFLAR (gene 8837); assay: LTEA_HepaRG_CFLAR: Life Technologies and Expression Analysis (LTEA) Assay for CFLAR gene using HepaRG (AID 2283455); conditions: mRNA level, 48 h; actives raise or lower the signal
Summary of the method: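 Gain- or loss-of-signal changes in CFLAR transcript were fitted bidirectionally relative to 0.5% DMSO. Cells (HepaRG, duplicate wells) were dosed for 48 h across eight half-log concentrations topping at 100 uM; quantitation by TaqMan qRT-PCR.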

[3] = read-out: Forkhead box O1 (FOXO1), FOXO1 (gene 2308); assay: LTEA_HepaRG_FOXO1: Life Technologies and Expression Analysis (LTEA) Assay for Forkhead box O1 (FOXO1) using HepaRG (AID 2283456); conditions: mRNA level, 48 h; actives raise or lower the signal
Summary of the method: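 Using one lot of HepaRG hepatic cells kept in 0.5% DMSO, the team applied test chemicals in duplicate, half-log dilutions from 100 uM, for 48 h. Expression, normalised to ACTB/GAPDH/POLR2A, was compared with vehicle in either direction.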

[4] = read-out: growth arrest and DNA damage 45 (GADD45A), GADD45A (gene 1647); assay: LTEA_HepaRG_GADD45A: Life Technologies and Expression Analysis (LTEA) Assay for growth arrest and DNA damage 45 (GADD45A) using HepaRG (AID 2283458); conditions: mRNA level, 48 h; actives raise or lower the signal
Summary of the method: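 Eight-point concentration-response in HepaRG cells: 48 h chemical exposure, 0.5% DMSO vehicle, top dose 100 uM. Normalized qRT-PCR mRNA readout with bidirectional fitting relative to DMSO.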

[5] = read-out: Forkhead box O3 (FOXO3), FOXO3 (gene 2309); assay: LTEA_HepaRG_FOXO3: Life Technologies and Expression Analysis (LTEA) Assay for Forkhead box O3 (FOXO3) using HepaRG (AID 2283459); conditions: mRNA level, 48 h; actives raise or lower the signal
Summary of the method: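 Gene-expression endpoint: FOXO3 transcript level by qRT-PCR in HepaRG cultures treated 48 h with chemicals up to 100 uM (half-log, 0.5% DMSO vehicle).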

[6] = read-out: ABC Transporter (ABCB1), ABCB1 (gene 5243); assay: LTEA_HepaRG_ABCB1: Life Technologies and Expression Analysis (LTEA) Assay for ABC Transporter (ABCB1) using HepaRG (AID 2283460); conditions: mRNA level, 48 h; actives raise or lower the signal
Summary of the method: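 Human liver HepaRG line treated 48 h with up to 100 uM compound (eight half-log points, 0.5% DMSO); ABCB1 mRNA change fitted bidirectionally against DMSO controls.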

[7] = read-out: growth arrest and DNA damage 45 (GADD45B), GADD45B (gene 4616); assay: LTEA_HepaRG_GADD45B: Life Technologies and Expression Analysis (LTEA) Assay for growth arrest and DNA damage 45 (GADD45B) using HepaRG (AID 2283461); conditions: mRNA level, 48 h; actives raise or lower the signal
Summary of the method: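 Human HepaRG monolayers receive chemicals for 48 h at eight half-log concentrations, highest 100 uM, in 0.5% DMSO. Expression is measured by TaqMan qRT-PCR and normalized to ACTB, GAPDH and POLR2A.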

[8] = read-out: ABC Transporter (ABCC3), ABCC3 (gene 8714); assay: LTEA_HepaRG_ABCC3: Life Technologies and Expression Analysis (LTEA) Assay for ABC Transporter (ABCC3) using HepaRG (AID 2283462); conditions: mRNA level, 48 h; actives raise or lower the signal
Summary of the method: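 Transcriptional change of ABCC3 in HepaRG after 48 h treatment, determined by qRT-PCR normalized to endogenous controls. Concentrations spanned eight half-log steps to 100 uM in 0.5% DMSO.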

[9] = read-out: ABC Transporter (ABCB11), ABCB11 (gene 8647); assay: LTEA_HepaRG_ABCB11: Life Technologies and Expression Analysis (LTEA) Assay for ABC Transporter (ABCB11) using HepaRG (AID 2283463); conditions: mRNA level, 48 h; actives raise or lower the signal
Summary of the method: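 Using HepaRG cultures held in 0.5% DMSO, chemicals were tested at half-log dilutions from 100 uM for 48 h. Induction or suppression of ABCB11 mRNA, normalized to ACTB, GAPDH and POLR2A, was fitted bidirectionally against vehicle.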

[10] = read-out: ABC Transporter (ABCC2), ABCC2 (gene 1244); assay: LTEA_HepaRG_ABCC2: Life Technologies and Expression Analysis (LTEA) Assay for ABC Transporter (ABCC2) using HepaRG (AID 2283464); conditions: mRNA level, 48 h; actives raise or lower the signal
Summary of the method: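 After plating and 48 h culture, HepaRG medium is replaced with serum-free induction medium and chemicals are added (8 concentrations, max 100 uM, 0.5% DMSO) for 48 h. Total RNA then undergoes qRT-PCR for ABCC2 with housekeeping normalization.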

[11] = read-out: Broad substrate specificity ATP-binding cassette transporter ABCG2 (Homo sapiens) (UniProt Q9UNQ0); assay: LTEA_HepaRG_ABCG2: Life Technologies and Expression Analysis (LTEA) Assay for ABC Transporter (ABCG2) using HepaRG (AID 2283465); conditions: mRNA level, 48 h; actives raise or lower the signal
Summary of the method: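 Gene expression of ABCG2 in HepaRG liver cells is quantified by qRT-PCR following 48 h exposure across an eight-point series topping at 100 uM. Values come from bidirectional fitting relative to DMSO vehicle.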

[12] = read-out: ATP-citrate lyase (ACLY), ACLY (gene 47); assay: LTEA_HepaRG_ACLY: Life Technologies and Expression Analysis (LTEA) Assay for ATP-citrate lyase (ACLY) using HepaRG (AID 2283466); conditions: mRNA level, 48 h; actives raise or lower the signal
Summary of the method: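 ACLY expression changes in human HepaRG liver cells are quantified by qRT-PCR after 48 h exposure to test chemicals (maximum 100 uM, half-log steps). Values are fitted in both directions relative to 0.5% DMSO vehicle.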

[13] = read-out: Peroxisomal acyl-coenzyme A oxidase 1 (ACOX1) gene, ACOX1 (gene 51); assay: LTEA_HepaRG_ACOX1: Life Technologies and Expression Analysis (LTEA) Assay for Peroxisomal acyl-coenzyme A oxidase 1 (ACOX1) gene using HepaRG (AID 2283467); conditions: mRNA level, 48 h; actives raise or lower the signal
Summary of the method: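 Human HepaRG hepatic cultures, 48 h treatment with test chemicals up to 100 uM. ACOX1 expression read by qRT-PCR relative to 0.5% DMSO vehicle.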

[14] = read-out: Alkaline Phosphatase, Placental (ALPP) gene, ALPP (gene 250); assay: LTEA_HepaRG_ALPP: Life Technologies and Expression Analysis (LTEA) Assay for Alkaline Phosphatase, Placental (ALPP) gene using HepaRG (AID 2283468); conditions: mRNA level, 48 h; actives raise or lower the signal;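 for AC50: differentiated human HepaRG liver cells in serum-free induction medium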
Summary of the method: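 Using human liver HepaRG cells, chemicals are tested in duplicate over 48 h at half-log concentrations topping at 100 uM; phenobarbital 1 mM serves as induction control. ALPP mRNA change by qRT-PCR, bidirectional fit against vehicle.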

[15] = read-out: Bcl-2 (BAD) gene, BAD (gene 572); assay: LTEA_HepaRG_BAD: Life Technologies and Expression Analysis (LTEA) Assay for Bcl-2 (BAD) gene using HepaRG (AID 2283469); conditions: mRNA level, 48 h; actives raise or lower the signal
Summary of the method: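 Activity values reflect up- or down-regulation of BAD mRNA in human HepaRG hepatic cells treated 48 h in serum-free medium, with eight-point half-log dosing capped at 100 uM and 0.5% DMSO vehicle.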

[16] = read-out: Bcl-2 (BAX) gene, BAX (gene 581); assay: LTEA_HepaRG_BAX: Life Technologies and Expression Analysis (LTEA) Assay for Bcl-2 (BAX) gene using HepaRG (AID 2283470); conditions: mRNA level, 48 h; actives raise or lower the signal
Summary of the method: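 Human HepaRG cells treated in duplicate for 48 h across eight concentrations (max 100 uM, 0.5% DMSO); BAX expression measured by qRT-PCR.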

[17] = read-out: adenosine kinase (ADK) gene, ADK (gene 132); assay: LTEA_HepaRG_ADK: Life Technologies and Expression Analysis (LTEA) Assay for adenosine kinase (ADK) gene using HepaRG (AID 2283471); conditions: mRNA level, 48 h; actives raise or lower the signal
Summary of the method: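 HepaRG (human liver), 48 h chemical exposure, 8-pt half-log series, top 100 uM, 0.5% DMSO vehicle. Readout: ADK mRNA by qRT-PCR vs housekeeping genes; bidirectional curve fit relative to DMSO baseline.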

[18] = read-out: Alpha-fetoprotein (AFP) gene, AFP (gene 174); assay: LTEA_HepaRG_AFP: Life Technologies and Expression Analysis (LTEA) Assay for Alpha-fetoprotein (AFP) gene using HepaRG (AID 2283472); conditions: mRNA level, 48 h; actives raise or lower the signal
Summary of the method: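 Measures AFP mRNA change in HepaRG after 48 h chemical exposure (8 half-log concentrations, highest 100 uM, 0.5% DMSO). Fold change relative to DMSO, fitted in both directions.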

BCL2L11 (gene 10018) = assay: LTEA_HepaRG_BCL2L11: Life Technologies and Expression Analysis (LTEA) Assay for Bcl-2 (BCL2L11) gene using HepaRG (AID 2283473); conditions: mRNA level, 48 h; actives raise or lower the signal
Summary of the method: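 Human hepatic HepaRG cultures are treated 48 h with test chemicals (maximum 100 uM, 0.5% DMSO vehicle). Expression of BCL2L11 is measured by qRT-PCR against ACTB, GAPDH and POLR2A, with activity in either direction scored relative to vehicle.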

[19] = CEETOX_H295R_TESTO: CeeTox H295R High-throughput Steroidogenesis Assay for Testosterone (TESTO) (AID 2283457); conditions: actives raise or lower the signal
Summary of the method: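 Steroidogenesis in H295R cells following OECD 456 with minor changes; 48 h exposure. Medium testosterone by HPLC-MS/MS, DMSO as baseline, with MTT viability run in parallel.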

Measured: AC50

Sequence of Broad substrate specificity ATP-binding cassette transporter ABCG2 (Homo sapiens) (Q9UNQ0 whole entry, looked up): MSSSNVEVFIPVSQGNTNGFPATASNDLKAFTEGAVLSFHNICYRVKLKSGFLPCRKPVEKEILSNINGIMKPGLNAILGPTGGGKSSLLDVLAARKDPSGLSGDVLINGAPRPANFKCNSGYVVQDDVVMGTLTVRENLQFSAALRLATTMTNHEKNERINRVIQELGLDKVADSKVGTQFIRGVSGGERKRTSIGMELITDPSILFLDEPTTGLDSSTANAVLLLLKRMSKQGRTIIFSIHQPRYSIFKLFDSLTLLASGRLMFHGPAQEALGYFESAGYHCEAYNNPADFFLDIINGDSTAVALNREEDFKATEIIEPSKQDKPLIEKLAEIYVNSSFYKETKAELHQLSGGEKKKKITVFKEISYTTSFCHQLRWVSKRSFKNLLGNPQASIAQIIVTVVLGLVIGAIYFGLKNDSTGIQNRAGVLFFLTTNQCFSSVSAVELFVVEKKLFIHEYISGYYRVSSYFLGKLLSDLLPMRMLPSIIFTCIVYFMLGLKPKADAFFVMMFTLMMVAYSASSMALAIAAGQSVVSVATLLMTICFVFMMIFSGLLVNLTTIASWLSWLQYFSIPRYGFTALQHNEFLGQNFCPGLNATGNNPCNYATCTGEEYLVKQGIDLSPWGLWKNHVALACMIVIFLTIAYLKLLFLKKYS

CCC(=NOC/C=C/Cl)C1=C(O)CC(C2CCOCC2)CC1=O (stereo not drawn)
active: [1] 50 µM
not listed: [19]
inactive: all other assays above

CCOC(=O)COc1cc(-c2nn(C)c(OC(F)F)c2Cl)c(F)cc1Cl
active: [1] 50 µM | [6] 34.3 µM | [10] 50 µM
not listed: [11]
inactive: all other assays above

C#CC(C)(C)NC(=O)c1cc(Cl)cc(Cl)c1
active: [1] 33 µM | [6] 50 µM | [10] 27.3 µM | [14] 17.3 µM
not listed: [12] | [18] | [19]
inactive: all other assays above

FC(F)C(F)(F)OCC(Cn1cncn1)c1ccc(Cl)cc1Cl (stereo not drawn)
inactive: [5] | [6] | [7] | [15] | [17] | BCL2L11 (gene 10018)
active: [1] 3.17 µM | [2] 78.4 µM | [3] 75.3 µM | [4] 74.2 µM | [8] 21.1 µM | [9] 36.6 µM | [10] 75.9 µM | [11] 15 µM | [12] 12.2 µM | [13] 53.6 µM | [14] 55 µM | [16] 32.3 µM | [18] 20.2 µM

C[N+]1(C)CCCCC1
active: [1] 50 µM
not listed: [19]
inactive: all other assays above

CCCOc1nn(C(=O)NS(=O)(=O)c2ccccc2C(=O)OC)c(=O)n1C
not listed: [12] | [19]
inactive: all other assays above

CCCOCC(=Nc1ccc(Cl)cc1C(F)(F)F)n1ccnc1
active: [1] 12.8 µM | [2] 50 µM | [3] 50 µM | [5] 40 µM | [6] 80.5 µM | [7] 92 µM | [9] 17.6 µM | [10] 78.4 µM | [12] 88.6 µM | [13] 72.2 µM | [14] 15.8 µM | [16] 21.7 µM | [17] 78.5 µM | [18] 15.8 µM
inactive: [4] | [8] | [15] | BCL2L11 (gene 10018)

CCOP(=S)(OCC)Oc1ccc([N+](=O)[O-])cc1
active: [1] 15.4 µM | [18] 2.4 µM
not listed: [12] | [19]
inactive: all other assays above

CCCCOC(=O)[C@@H](C)Oc1ccc(Oc2ccc(C#N)cc2F)cc1
active: [1] 23.3 µM | [13] 39.7 µM
not listed: [19]
inactive: all other assays above

COP(=O)(OC)C(O)C(Cl)(Cl)Cl (stereo not drawn)
active: [4] 0.12 µM | [14] 0.0572 µM
not listed: [1] | [19]
inactive: all other assays above

CN(C)[C@@H]1C(=O)C(C(N)=O)=C(O)[C@@]2(O)C(=O)C3=C(O)c4c(O)cccc4[C@@](C)(O)[C@H]3[C@H](O)[C@@H]12
active: [1] 66.4 µM and 18.3 µM
not listed: [11] | [19]
inactive: all other assays above

Cc1nn(-c2cc(NS(C)(=O)=O)c(Cl)cc2Cl)c(=O)n1C(F)F
active: [1] 50 µM | [6] 8.21 µM | [10] 13.6 µM
not listed: [9] | [11] | [12] | [19]
inactive: all other assays above

CCc1cnc(C2=NC(C)(C(C)C)C(=O)N2)c(C(=O)O)c1 (stereo not drawn)
not listed: [11] | [12] | [19]
inactive: all other assays above

CCOP(=O)(OCC)Oc1cc(C)nc(C(C)C)n1
active: [1] 50.2 µM
not listed: [11] | [19]
inactive: all other assays above

Reference: PubChem BioAssay (EPA / NIEHS)
